Compounds with a hit are over-represented: about 17% of the library has one in this group of screens.
TGFb SMAD3 inh = qHTS for Inhibitors of TGF-b; 410,000 tested, 1.2% active; Potency, µM (highest dose often 46.1 µM), for inactives: at the highest dose activity, negative = inhibition, most hits filed as inhibitors; HepG2 CAGA-GFP TGF-b/SMAD3 reporter, GFP fluorescence, 18 h; TGF-beta stimulated, 500 pg/mL final; further: on the % scale 0 is the no-effect control and ±100 the full control effect; nearly all actives have a fitted effect of over 65% in size
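GFP signal (ex488/em500-530) from TGF-beta-stimulated HEPG2 CAGA-GFP cells, 500 pg/mL final, 18 h at 37 degrees C in DMEM plus 1% FBS, normalized to unstimulated and DMSO-stimulated controls.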
DT40 TDP1 CPT = qHTS for Inhibitors of human tyrosyl-DNA phosphodiesterase 1 (TDP1): qHTS in cells in presence of CPT; chicken DT40 Tdp1-/-;hTDP1 cells + 20 nM CPT, ATP luminescence, 48 h; Potency, µM (highest dose often 46.2 µM), without a hit: at the highest dose activity change, negative = growth inhibition, most hits filed as inhibitors; 420,000 tested, 12% active; AID 686979, 2013; further: on the % scale 0 is the no-effect control and ±100 the full control effect; nearly all actives have a fitted effect of over 55% in size
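Chicken DT40 Tdp1-/- cells stably complemented with human TDP1 were seeded at 400 cells/well in medium containing 20 nM camptothecin, exposed to pin-transferred compounds, and grown at 37 °C for at least 48 hr. Viability was read as ATP luminescence.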
HT1080-NT tox = qHTS for induction of synthetic lethality in tumor cells producing 2HG: qHTS for the HT-1080-NT fibrosarcoma cell line; HT-1080-NT fibrosarcoma viability, CellTiter-Glo ATP luminescence, 48 h; Potency, µM (top dose mostly 46.1 µM), without a hit: top-dose activity, negative = less viability, usual class: cytotoxic; 360,000 tested, 1.6% active; AID 686970, 2013;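 further: NT is the 2HG producing partner of a matched IDH1 knockdown line; 0% = DMSO-treated cells and -100% = media-only wells without cells; nearly all actives have a fitted effect of over 55% in size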
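Fibrosarcoma NT cells, 750 per well in 5% FBS RPMI, were exposed to compound for 48 hours. Viability: CellTiter-Glo luminescence.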
HT1080 IDH1KD tx = qHTS for induction of synthetic lethality in tumor cells producing 2HG: qHTS for the HT-1080-IDH1KD cell line. 360,000 tested, 2% active. HT-1080 IDH1 knockdown viability, ATP luminescence, 48 h. Potency, µM (series often up to 46.1 µM), inactives show at the highest dose activity, negative = toxicity, usual class: cytotoxic;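 further: 0% = DMSO wells and -100% = cell-free medium wells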
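Assay cells: HT-1080 with IDH1 knockdown, 750 per well, RPMI/5% FBS. Exposure: 48 h at 37 °C following 2 h pre-incubation. Read: CellTiter-Glo luminescence; fitted concentration-response, curve class assigned.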
TDP1 cell noCPT = qHTS for Inhibitors of human tyrosyl-DNA phosphodiesterase 1 (TDP1): qHTS in cells in absence of CPT; DT40 Tdp1-/- hTDP1 cells, no CPT, ATP luminescence, 48 h; Potency, µM (top dose mostly 46.2 µM), without a hit: top-dose activity change, negative = growth inhibition, most hits filed as inhibitors; 420,000 tested, 15% active; further: on the % scale 0 is the no-effect control and ±100 the full control effect; nearly all actives have a fitted effect of over 55% in size
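Readout: luminescence from CellTiter-Glo after 30 min in the dark at RT. Cells: DT40 Tdp1-/- with stable hTDP1, 400/well. Exposure: compounds alone, ≥48 hr, 37 °C.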
HepG2 tox = qHTS for Inhibitors of TGF-b: Cytotox Counterscreen. HepG2 CAGA-GFP viability, ATP luminescence, 18 h. Potency, µM (highest dose often 46.1 µM), without a hit: at the top dose activity change, negative = cytotoxicity, most hits filed as cytotoxic. 410,000 tested, 0.76% active
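CellTiter-Glo luminescence gave cytotoxicity after 18 hours at 37 degrees C. The cells were HepG2 CAGA-GFP in 1% FBS DMEM, stimulated with 500 pg/mL TGF-beta after compound addition. %Activity was normalised to no-cell wells (complete cell-killing) and DMSO (no toxicity), and curves were fitted and classified.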
Active calls of the source: *; ? = inconclusive; nt = no result given; [ ] = remark or other dose. The call rests on the fitted dose curve; in most records, active means well fitted curve in the direction sought with a large enough effect; inconclusive means small, poorly fitted or top-dose-only effect, or another doubt; inactive means no such curve, though single readings can be large; an effect the other way counts as inactive or inconclusive. Potency means the concentration at half of the fitted maximal effect.

SMILES	TGFb SMAD3 inh	DT40 TDP1 CPT	HT1080-NT tox	HT1080 IDH1KD tx	TDP1 cell noCPT	HepG2 tox
O=C(NN1C(=O)/C(=C/c2cccnc2)SC1=S)C(c1ccccc1)c1ccccc1	?	?	-5%	?	?	-55%
Cc1c(F)cccc1NS(=O)(=O)c1ccc2c(c1)c(=O)n(C)c(=O)n2C	-12%	?	?	?	15µM*	-32%
Cc1ccc(S(=O)(=O)Nc2ccc3c(c2)C(=O)c2ccccc2-3)cc1	?	?	?	?	?	-27%
CC(C)Cc1nc2cc(NS(=O)(=O)N(C)C)cc(C(=O)N3CCOCC3)c2n1C	nt	8%[9.04 µM]	nt	nt	3%	nt
Cc1nn(-c2ccccc2)c(Cl)c1CN(C(=O)CCl)c1cccc2ccccc12	?	5.8µM*	4.1µM*	5.2µM*	6.5µM*	-113%
NC(=O)CC(NC(=O)c1cccc(Br)c1)c1ccc(N2CCC(N3CCCC3)CC2)c([N+](=O)[O-])c1 (stereo not drawn)	?	5%	8%	9%	-19%	8%
Cc1nc(-n2nc(C)c(Cc3ccc(Cl)cc3)c2C)sc1C(=O)N1CCCCC1C (stereo not drawn)	-6%	-6%	nt	nt	?	8%
O=C1C2C3C=CC(C3)C2C(=O)N1/N=C/c1cc(Br)cc([N+](=O)[O-])c1O (stereo not drawn)	-17%	?	?	?	23µM*	9%
CC(=O)c1sc(=S)n(-c2ccc(Cl)cc2)c1C	-12%	18µM*	2%	-1%	?	-10%
Cn1nnnc1SCCNCc1ccccc1OCc1ccc(Cl)cc1Cl	?	18µM*	nt	nt	9.2µM*	-104%
COc1ccc(-c2cc(C(=O)N(C)Cc3ccccc3F)c3ccccc3n2)cc1OC	-7%	?	-13%	-19%	18µM*	-24%
O=C(Nc1ccccc1)Nc1cc(Cl)cc(Cl)c1	16µM*	6.5µM*	16µM*	15µM*	12µM*	-82%
CCOC(=O)[C@]12CCCC=C1N(Cc1ccccc1)C(=O)[C@H](CC(=O)N1CCN(C(=O)C3CC3)CC1)C2	nt	2%	6%	-14%	10%	nt
Cc1ccc(NS(=O)(=O)c2ccc3c(c2)CCCN3C(=O)C2CCC2)c(C)c1	?	?	nt	nt	?	-41%
Cc1cccc(C)c1NC(=O)C(=O)NCC(c1cccnc1)N1CCc2ccccc21 (stereo not drawn)	-14%	15µM*	nt	nt	13µM*	-19%
CCC(C)NC(=O)CSc1c2c(nc3cc(Cl)ccc13)CCCC2 (stereo not drawn)	5%	?	nt	nt	?	6%
O=C(CC1(O)C(=O)N(Cc2ccc3c(c2)OCO3)c2ccccc21)c1ccccc1 (stereo not drawn)	-14%	3.7µM*	-18%	-22%	5.8µM*	-35%
Cc1cc[n+](Cc2ccccc2)c(N)c1	8%	-1%	4%	-1%	-16%	9%
COC(=O)CN1C(=O)[C@@H]2[C@H](C1=O)[C@@H]1CC(C(=O)OC)=C[C@@H](C(=O)OC)C3C1=C(C(=O)C31CCCCC1)[C@@H]2C (stereo partly drawn)	-17%	nt	nt	nt	nt	4%
NC(=S)Nc1ccc(Cl)c(Cl)c1	-17%	12µM*	-14%	-2%	9.2µM*	-20%
Cc1cc(C)cc(NC(=S)Nc2ccc(Cl)c(Cl)c2)c1	?	?	?	?	21µM*	-36%
CCOc1ccc(-c2ccc(NS(=O)(=O)c3ccc(C)cc3)cc2)nn1	-14%	16µM*	nt	nt	?	-8%
C[C@@H]1O[C@H](CCc2cccc(Cl)c2)CC2=C1C(=O)OC(C)(C)O2	nt	1.6µM*	-10%	-15%	2.9µM*	nt
Cc1ccc(Cn2cc(C(=O)c3ccc(C)cc3)c(=O)c3ccc(C)nc32)cc1	?	?	nt	nt	?	-19%
CCOc1ccc2nc(N3CCN(C(=O)C(C)C)CC3)sc2c1	-2%	?	nt	nt	?	-4%
SMILES	TGFb SMAD3 inh	DT40 TDP1 CPT	HT1080-NT tox	HT1080 IDH1KD tx	TDP1 cell noCPT	HepG2 tox
COc1ccc(-c2cc(-c3ccc(C)cc3)n[nH]2)c(O)c1	?	26µM*	3%	?	?	-39%
COc1ccccc1NC(=O)C1CCN(S(=O)(=O)c2ccc3c(c2)NC(=O)CO3)CC1	1%	-8%	-5%	-7%	-7%	11%
Cc1ccc2occ(CC(=O)Nc3ccc(Cl)c(C(F)(F)F)c3)c2c1	?	21µM*	nt	nt	16µM*	13µM*
O=C1Nc2cc(C(=O)NCCN3CCCCCC3)ccc2S/C1=C/c1ccccc1F	10µM*	7.3µM*	?	?	3.7µM*	8.9µM*
CC(=O)Nc1ccc(NC(=O)C(NS(=O)(=O)c2ccc(Br)s2)c2ccccc2)cc1 (stereo not drawn)	6%	?	nt	nt	?	-4%
COc1cccc(CNC(=O)C2CCCN(S(=O)(=O)N(C)c3ccc(F)cc3)C2)c1OC (stereo not drawn)	?	3.3µM*	nt	nt	3.7µM*	-34%
COc1ccc(Cl)cc1C(=O)NCC(c1ccc(N(C)C)cc1)N1CCOCC1 (stereo not drawn)	33%	?	nt	nt	16µM*	8%
CC1CSC(N(C(=O)c2ccc(S(C)(=O)=O)cc2)c2ccc(Cl)cc2)=N1 (stereo not drawn)	1%	?	?	?	?	-20%
COc1ccc(C(=O)N(CC2CCCO2)C(C(=O)NC2CCCC2)c2ccc(Cl)cc2)cc1OC (stereo not drawn)	-3%	?	-4%	-2%	18µM*	-5%
COc1cccc(N2CCN(C(=S)Nc3ccc(F)cc3)CC2)c1	-6%	15%	3%	4%	2%	-5%
CCOC(=O)N1CCN(CCC(=O)c2ccc(Br)cc2)CC1	-27%	2.9µM*	?	?	7.3µM*	-29%
O=C(Nc1cccc(S(=O)(=O)N2CCOCC2)c1)c1ccc2c(=O)n3c(nc2c1)CCCCC3	-22%	13µM*	?	-25%	10µM*	-18%

Screening data from PubChem.
